CYP2C9 inhib – blocks human cytochrome P450 2C9; CYP2C9 Supersomes, luciferin-H conversion, luminescence; AID 777; P11712; inhibition, % at 5 µM; hit rate 20% among 96,000;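 active = blocking of liver enzyme CYP2C9 beyond about 50% at 5 µM, limit read from the data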
Target sequence (P11712 whole entry, looked up): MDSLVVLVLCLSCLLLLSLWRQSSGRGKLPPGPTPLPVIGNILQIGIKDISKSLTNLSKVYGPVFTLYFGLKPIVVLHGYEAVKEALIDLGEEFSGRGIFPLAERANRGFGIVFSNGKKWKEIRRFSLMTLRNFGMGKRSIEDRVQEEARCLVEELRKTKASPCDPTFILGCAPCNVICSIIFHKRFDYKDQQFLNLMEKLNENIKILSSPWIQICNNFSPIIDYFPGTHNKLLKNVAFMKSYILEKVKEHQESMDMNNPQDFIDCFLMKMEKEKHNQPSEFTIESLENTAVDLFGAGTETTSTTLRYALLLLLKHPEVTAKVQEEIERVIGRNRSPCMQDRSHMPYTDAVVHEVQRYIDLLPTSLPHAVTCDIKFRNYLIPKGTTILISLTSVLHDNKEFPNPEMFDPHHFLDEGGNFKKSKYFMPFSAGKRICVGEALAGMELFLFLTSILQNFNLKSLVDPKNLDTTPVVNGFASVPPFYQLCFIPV
sEH inh – blocks human soluble epoxide hydrolase activity; inhibition, % at 2 µM; recombinant human sEH enzymatic activity assay; hit rate 0.34% among 91,000; P34913; in the data active = inhibition above about 80%
CYP2C19 inhib – human CYP2C19 inhibition | P33261 | CYP2C19 Supersomes, luciferin-H EGE luminescence, 30 min | inhibition, % at 5 µM | hit rate 21% among 96,000 | AID 778;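 active = CYP2C19 inhibition above a set limit at 5 µM in the primary screen, cut at about 50% in these data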;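 also: plate controls were negative control wells for no effect and 2.5 mM tranylcypromine positive control for full effect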
sEH act – increases human soluble epoxide hydrolase activity. AID 717. P34913. hit rate 0.04% among 91,000. purified human sEH enzymatic activity, activator screen. activation, % at 2 µM; in the data active = activation above about 37%
CYP2C19 activ – activators of human cytochrome P450 2C19. P33261. recombinant CYP2C19, luciferin-H EGE luminescence; hits give high values; 0 = fully inhibited enzyme, 1 = untreated enzyme. activation factor at 5 µM. 96,000 tested, under 10 active;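 active = activation factor of at least 2 at 5 µM in the primary screen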;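 also: 0 = wells with 2.5 mM tranylcypromine and 1 = vehicle-only wells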
CYP2C9 activ – increases human cytochrome P450 2C9 activity | hit rate 1.4% among 96,000 | activation factor at 5 µM | recombinant CYP2C9, luciferin-H conversion, luminescence; hits give high values; factor 1 = untreated enzyme, 0 = blocked | P11712;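 active = activation factor of 2 or more for CYP2C9 at a 5 µM dose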;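 also: 0 = sulfaphenazole-blocked wells and 1 = vehicle-only wells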
An asterisk follows results filed as active; / = not tested or not shown. Most compounds without a hit are left out; they make up all but 27% or so of the library.

SMILES	CYP2C9 inhib	sEH inh	CYP2C19 inhib	sEH act	CYP2C19 activ	CYP2C9 activ
CCOC(=O)C(=O)/C(=C\N(C)C)c1onc(-c2c(F)cccc2Cl)c1C(=O)OC	58*	0	48	2	0.5	0.4
Cc1ccc2c(c1)NC(=O)CC(c1ccccc1)=N2	/	0	/	6	/	/
COC(=O)c1cc(C(=O)OC)cc(S(=O)(=O)Nc2ccc(Cl)c(N)c2)c1	2	-3	94*	3	0.1	1
CCN(CC)C(=O)CSc1ncnc2c(-c3cccs3)nsc12	45	-30	30	29	0.7	0.6
CCSc1nc(-c2ccc(OC)cc2)ccc1C#N	90*	0	63*	-1	0.4	0.1
COc1cc(OC)cc(OCC(O)Cn2ccnc2C)c1 (stereo not given)	38	0	44	-1	0.6	0.6
CC(C)C(=O)N1CCN(c2ccccc2NC(=O)c2cccc(Cl)c2)CC1	30	9	22	-8	0.8	0.7
Cc1nn(C)c(C)c1S(=O)(=O)NCc1cccs1	-4	-7	11	10	0.9	1
CN1C=CC=C/C1=C1\SC(=S)N(C2CCCCC2)C1=O	26	-9	58*	6	0.4	0.7
COc1cc(OC)cc(C(=O)n2cnnc2N)c1	3	-5	11	4	0.9	1
O=S(=O)(NC1CCCCC1)c1ccc(Cl)s1	85*	-5	90*	4	0.1	0.2
O=C(c1ccco1)N(Cc1ccc([N+](=O)[O-])cc1)c1ccc(Cl)cc1	94*	9	26	-6	0.7	0.1
Cc1cccc(NC(=O)Cn2cccc2)c1	22	2	24	-2	0.8	0.8
CC(C)C(=O)Nc1ccc(Cc2ccc(NC(=O)C(C)C)c(O)c2)cc1O	93*	-1	64*	0	0.4	0.1
O=C(NCc1ccccc1)C1CCCN1S(=O)(=O)c1cccc2cccnc12 (stereo not given)	-80	4	30	-5	0.7	1.8
COc1cccc(OCCN2CCN(c3ncnc4c3cnn4-c3ccccc3)CC2)c1	48	/	50	/	0.5	0.5
Cc1cccc(N2C(=O)CS/C2=N\NC(=O)c2ccc(Cl)cc2)c1C	/	-5	/	8	/	/
Cc1cc2c(cc1C)-c1nnnn1C(C)(C)C2	4	-5	59*	3	0.4	1
CC1(C)CC(=O)C2=C(C1)NC(SCC(=O)Nc1ccccc1)=C(C#N)C21CCCCC1	48	-7	47	8	0.5	0.5
CCn1nnnc1SCC(=O)c1cc(OC)ccc1OC	42	/	93*	/	0.1	0.6
O=C1CCN(Cc2nnnn2CC2CCCO2)c2ccccc2N1 (stereo not given)	-9	-6	-10	5	1.1	1.1
COc1ccccc1NC(=O)C(C)NS(=O)(=O)c1ccccc1 (stereo not given)	-175	-4	51*	7	0.5	2.7*
N#C/C(=C(/O)CN1C(=O)c2ccccc2C1=O)c1nc2ccccc2[nH]1	51*	-7	20	6	0.8	0.5
COc1ccc(NC(=O)Cn2cccc2)c(OC)c1	28	-17	37	18	0.6	0.7
COC(=O)c1[nH]c2cc(OC)ccc2c1NC(=O)CCN1CCSCC1	45	2	17	-1	0.8	0.6
SMILES	CYP2C9 inhib	sEH inh	CYP2C19 inhib	sEH act	CYP2C19 activ	CYP2C9 activ
Cc1nnc(SCC(=O)Nc2ncc(Cc3ccc(F)cc3)s2)n1N	20	-3	5	2	0.9	0.8
CCOC(=O)C1=C(C)Nc2ccc(C)cc2S1	31	3	66*	-4	0.3	0.7
O=C(CSc1nc2c([nH]c3ccccc32)c(=O)n1-c1ccc(F)cc1)NCc1ccco1	15	8	3	-10	1	0.9
COc1cccc(-c2csc3nnc(SCC(=O)NCc4cccs4)n23)c1	40	4	59*	-2	0.4	0.6
COc1ccc(C2NC(=O)c3ccccc3O2)c(OC)c1OC (stereo not given)	70*	8	85*	-9	0.2	0.3
CCCn1c(SCC(=O)Nc2nnc(C)s2)nnc1-c1ccoc1C	66*	11	42	-10	0.6	0.3
CCn1c(-c2cccnc2Cl)nc2cc(Cl)c(Cl)cc21	67*	5	50	-6	0.5	0.3
COCCOC(=O)C1=C(C)N=C2SCCC(=O)N2C1/C=C/c1ccccc1 (stereo not given)	93*	0	81*	0	0.2	0.1
O=c1cc(O)c2c(=O)[nH]c(=O)n(-c3ccccc3)c2[nH]1	8	/	-5	/	1.1	0.9
O=C(CN1CCN(Cc2ccccc2)CC1)NC(=O)NC1CCCCC1	8	/	2	/	1	0.9
Cc1ccc(OCC(O)CN2CCN(c3ccccc3)CC2)cc1 (stereo not given)	-20	/	-2	/	1	1.2
O=C(Cc1cccs1)Nc1ccc(NC(=O)c2ccco2)cc1	72*	-6	13	7	0.9	0.3
O=C(NNC(=O)c1ccccc1F)c1cccc(Cl)c1	-17	12	10	-9	0.9	1.2
CC(C)CCNC(=O)NC(=O)CSc1nnc2ccccn12	-16	/	6	/	0.9	1.2
COC(=O)C(C)N(C(=O)c1cccc2ccccc12)c1c(C)cccc1C (stereo not given)	36	-34	26	31	0.7	0.6
O=S(=O)(NCCSc1ccccc1)c1cccs1	46	4	80*	-2	0.2	0.5
COc1ccc(N2CCN(c3ncnc4c3nnn4Cc3ccccc3Cl)CC2)cc1	/	-1	/	1	/	/
CN=C(Nc1ccc(C(=O)OC)cc1)SC1CC(=O)N(c2ccccc2F)C1=O (stereo not given)	49	5	16	-2	0.8	0.5
O=C(CSc1nnnn1-c1ccccc1Cl)Nc1ccc2c(c1)OCCO2	-13	66	-3	-67	1	1.1
CCCCOC(=O)C(C#N)c1nc2ccccc2nc1N1CCN(Cc2ccc3c(c2)OCO3)CC1 (stereo not given)	92*	-13	65*	12	0.3	0.1
CC1SC(=NC(=O)C(C)N2C(=O)c3ccccc3C2=O)NC1=O (stereo not given)	/	4	/	-1	/	/
O=C(NCNC(=O)c1ccccc1)c1ccccc1	-3	-2	94*	2	0.1	1
Cc1ccc(N2C(=O)C3ON(c4ccccc4)C(c4ccncc4)C3C2=O)cc1 (stereo not given)	97*	14	100*	-12	0	0
Cc1cccc(NC(=O)NC(C)C(c2cccs2)N2CCOCC2)c1 (stereo not given)	44	/	83*	/	0.2	0.6

Assay outcomes from PubChem BioAssay.
